According to PubChem BioAssay AID602410 (Johns Hopkins Ion Channel Center, 2012):
Screen size: about 340,000 compounds; about 2,800 (0.82%) were called active.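 Rule for the calls: active = B-score under library mean minus 4 SD, starting fluorescence ratio at most library mean plus 5 SD; inactive = the rest.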 For the sample, actives were picked, then their nearest neighbours and some compounds at random.

Target: Potassium channel subfamily K member 3 (Homo sapiens) (UniProt O14649)
Assay: human KCNK3 channel inhibitors, primary screen, CHO cells, FluxOR thallium flux, B-score (AID 602410);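 for B-score: more negative B-score means stronger inhibition of thallium flux through KCNK3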
Conditions: FluxOR fluorescence, at 10 µM; stronger effect = lower value

Chain of Potassium channel subfamily K member 3 (Homo sapiens) (O14649 whole entry, looked up): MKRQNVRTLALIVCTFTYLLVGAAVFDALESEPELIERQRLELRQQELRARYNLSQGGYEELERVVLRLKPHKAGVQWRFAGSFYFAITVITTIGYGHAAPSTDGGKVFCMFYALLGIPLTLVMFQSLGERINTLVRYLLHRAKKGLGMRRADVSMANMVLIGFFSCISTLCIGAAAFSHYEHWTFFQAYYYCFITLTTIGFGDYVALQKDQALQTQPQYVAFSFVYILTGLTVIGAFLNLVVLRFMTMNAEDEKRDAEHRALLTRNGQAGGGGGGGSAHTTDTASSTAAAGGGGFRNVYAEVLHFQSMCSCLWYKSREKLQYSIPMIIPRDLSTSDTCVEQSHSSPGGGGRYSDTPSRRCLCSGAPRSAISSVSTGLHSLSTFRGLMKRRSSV

Row | Compound | B-score
1 | Cc1ccc(S(=O)(=O)NNC(=S)NC(C)(C)C)cc1 | inactive
2 | CCCC(=O)Nc1ccccc1N1CCN(C(=O)c2ccccc2)CC1 | inactive
3 | FC(F)(F)c1cc(-c2cccs2)nc(NCc2ccco2)n1 | inactive
4 | CCOC(=O)N1CCN(Cc2nc(Cc3cccc(C(F)(F)F)c3)no2)CC1 | inactive
5 | FC(F)(F)c1cccc(N/N=C/c2ccccc2)c1 | inactive
6 | COc1ccc(CC(=O)NCc2nnc(SCC(=O)Nc3nccs3)n2C)cc1 | inactive
7 | c1ccc(CN=C2Nc3ccccc3CS2)nc1 | inactive
8 | COCCCNC(=O)CCc1nc2cccnc2n1Cc1ccc(OC)cc1 | inactive
9 | CCn1ncc(Br)c1C(=O)Nc1cc(C)ccc1F | -9.47 (active)
10 | CC(Sc1nc2ccccc2c(=O)n1Cc1ccco1)C(=O)c1ccccc1 (configuration not stated) | -8.93 (active)
11 | COc1ccc(CN(C)C(=O)c2cc(-c3ccc(C)cc3C)nc3ccccc23)c(OC)c1OC | -12.7 (active)
12 | COCCNC(=O)Cn1cc(C(=O)c2cccs2)c2ccccc21 | inactive
13 | Cn1ccnc1-c1nnn(-c2ccc(F)cc2)n1 | inactive
14 | CCOc1ccc(NC(=O)c2ccccc2NS(C)(=O)=O)cc1 | inactive
15 | COCCNc1cc(-c2ccccc2)nc2cc(-c3cccc(F)c3)nn12 | -8.74 (active)
16 | COC(=O)c1sc(SC)c(S(=O)(=O)C(C)C)c1N/N=C(\C#N)S(=O)(=O)c1ccccn1 | inactive
17 | O=C(NCCN1CCOCC1)Nc1cccc(Cl)c1 | inactive
18 | Cc1cc(NC(=O)C(C)SCC(=O)Nc2ccccc2N2CCCCC2)no1 (configuration not stated) | inactive
19 | COc1ccc(Cc2nnc(N/N=C/c3ccccc3O)[nH]c2=O)cc1OC | inactive
20 | COc1ccc(C(C)=O)cc1CN1C(=O)NC2(CCCCC2C)C1=O (configuration not stated) | inactive
21 | CC(=O)NCCC(=O)Nc1cc(S(=O)(=O)N2CCCCC2)ccc1Oc1cccc(C)c1 | inactive
22 | Oc1ccc(-c2nc3ccccc3nc2-c2ccc(O)cc2O)c(O)c1 | inactive

Row | Compound | B-score
23 | CCN1CCN(C(=O)Cn2nc(C)n3c(cc4c(OC)cccc43)c2=O)CC1 | inactive
24 | COc1cccc(COC(=O)C2CCN(S(=O)(=O)c3ccc(Cl)cc3)CC2)c1OC | inactive
25 | CCCN=C1NC(=O)C(CC(=O)NCCc2ccc(OC)c(OC)c2)S1 (configuration not stated) | inactive
26 | Cc1ccc(CS(=O)(=O)CCC(=O)NC2CC2)cc1 | inactive
27 | COCC(=O)Nc1cc(C(=O)OC)cc(C(=O)OC)c1 | inactive
28 | Cc1ccc(NC(=O)c2cc([N+](=O)[O-])ccc2Cl)c(O)c1 | -10.1 (active)
29 | CCOC(=O)C1CCCN(C(=O)c2sc3nc(C)nc(N4CCOCC4)c3c2C)C1 (configuration not stated) | inactive
30 | CS/C(=C\C(=O)c1ccco1)Nc1ccccc1Cl | -11.4 (active)
31 | COc1ccc(OCCNS(=O)(=O)Cc2ccccc2)cc1 | inactive
32 | COC(=O)c1ccc(CNC(=O)C2CCC(=O)N(Cc3ccccn3)C2)cc1 (configuration not stated) | inactive
33 | COc1ccc(C(F)(F)F)cc1N/C=C\c1nnnn1-c1ccc(C)cc1 | inactive
34 | COc1ccc(-n2c(O)c(C=NCC(c3ccco3)N3CCCC3)c3ccccc3c2=O)cc1OC (configuration not stated) | inactive
35 | CC(C)n1c(COc2ccccc2)nc2ccccc21 | inactive
36 | COC(=O)C(C)Sc1ccc2nnc(-c3cccc(F)c3)n2n1 (configuration not stated) | inactive
37 | CCCCCCCCn1c2c(c(=N)c3c1CCC3)CCCC2 | -9.82 (active)
38 | Cc1nnc(C)c2c(C)n(N)c(C)c12 | inactive
39 | Cc1cc(C)nc(NNC2=CC(=O)CC(C)(C)C2)n1 | inactive
40 | COc1ccc(OC)c(C(c2nnnn2C(C)(C)C)N2CCc3ccccc3C2)c1 (configuration not stated) | inactive
41 | COC(=O)c1ccc(CN2C(=O)NC(c3ccccc3)(c3ccccc3)C2=O)o1 | inactive
42 | CCOc1ccc(C2c3[nH]c4ccccc4c3CCN2Cc2cn(CC)nc2C)cc1 (configuration not stated) | inactive
43 | CCc1nnc(NC(=O)c2cc(S(=O)(=O)N3CCCCC3)ccc2C)s1 | inactive
44 | Nc1nnc(SCC(=O)NCC(=O)Nc2ccc(F)c(F)c2F)s1 | inactive

Row | Compound | B-score
45 | S=C(Nc1cccc(Br)c1)N1CCn2cccc2C1c1cccnc1 (configuration not stated) | -9.52 (active)
46 | CCOC(=O)c1sc(-c2cccc([N+](=O)[O-])c2)cc1N | inactive
47 | Cc1ccc(O)c(CCc2ccccc2)n1 | inactive
48 | O=C(C1CC(=O)N(c2ccc(Br)cc2)C1)N1CCCC1 (configuration not stated) | inactive
49 | COC(=O)c1cc2c(ccn2C)n1C | inactive
50 | CC[n+]1cc(C)ccc1/C=C/c1ccc(N(C)C)cc1 | -8.95 (active)
51 | COC(=O)C1=C(C(=O)OC)C(c2cc([N+](=O)[O-])ccc2O)c2sc(=O)[nH]c2S1 (configuration not stated) | inactive
52 | CCC1CCCCN1C(=S)Nc1ccc(C(C)=O)cc1 (configuration not stated) | inactive
53 | Cc1ccc(C(CNC(=O)Nc2ccccc2)N2CCN(C)CC2)cc1 (configuration not stated) | inactive
54 | CCCC(c1nnnn1C(C)(C)C)N1CCN(Cc2ccccc2)CC1 (configuration not stated) | inactive
55 | COc1cc(Cl)c(S(=O)(=O)N2CCN(Cc3ccc4c(c3)OCO4)CC2)cc1Cl | -11.5 (active)
56 | O=C(CCn1nnc2ccccc21)OCC(=O)c1ccc([N+](=O)[O-])cc1 | inactive
57 | CC(C)(C)N1CC(c2nc3ccccc3n2Cc2ccc(F)cc2)CC1=O (configuration not stated) | inactive
58 | O=C(c1c(F)cccc1Cl)N1CCN(S(=O)(=O)c2ccc3c(c2)OCCCO3)CC1 | inactive
59 | COc1ccc(C(=O)c2c3ccc([N+](=O)[O-])cc3[n+]([O-])n2CCCN)cc1 | inactive
60 | CC(C)N1C(=O)N(c2ccccc2)C(C)(O)CC1(C)C (configuration not stated) | inactive
61 | COc1cc(NC(=O)c2ccccc2NS(=O)(=O)c2ccc(Cl)s2)cc(OC)c1 | -9.84 (active)
62 | COC(=O)c1ccccc1N=Nc1c(C)[nH][nH]c1=O | inactive
63 | COc1ccccc1N1CCC(N2CCN(CC(C)(C)C)C(CCO)C2)CC1 (configuration not stated) | inactive
64 | O=C(N/N=C/c1sc(N2CCCCC2)nc1-c1cccs1)c1cccnc1 | -10.7 (active)
65 | CCOC(=O)N1CCN(Cc2nc3cc(NC(=O)CC)ccc3n2CC)CC1 | inactive
66 | CCCC(=O)Nc1ccc(Cl)c(NC(=O)c2ccc(Br)o2)c1 | -9.33 (active)

Row | Compound | B-score
67 | CC(C)(C)OC(=O)Nc1ccc([C@@H](NC(=O)OC(C)(C)C)C(=O)OC(C)(C)C)cc1 | inactive
68 | COc1ccc(N2CCN(C3CCCCC3NS(=O)(=O)c3ccccc3)CC2)cc1 (configuration not stated) | inactive
69 | CCC(CC)C(=O)Nc1cc(C(=O)OC)cc(C(=O)OC)c1 | inactive
70 | COc1cccc(C(=O)NCCSc2ccc(Br)cc2)c1 | -8.94 (active)
71 | CCCCc1ccc(NC(=O)NCc2cccnc2)cc1 | inactive
72 | COC(=O)c1nc(NC(=O)c2ccc(C(C)(C)C)cc2)n[nH]1 | inactive
73 | C/C(CC(C)C)=N\Oc1nc(C)cc(C)n1 | inactive
74 | O=S(=O)(c1cccs1)N1CCN(CCOc2ccccc2)CC1 | inactive
75 | O=C(c1ccccc1F)N(Cc1ccccc1)Cc1ccccc1 | inactive
76 | C[C@H](O)[C@@H]1C(=O)N2CCc3ccc(N4CCOCC4)cc3[C@@H]2C[C@@H]1N(C)C(=O)C(C)(C)C | inactive
77 | CCSc1nsc(NC(=O)Nc2cccc(C(C)=O)c2)n1 | inactive
78 | COc1cc(C(=O)Nc2oc(-c3ccccc3)c(-c3ccccc3)c2C#N)cc(OC)c1OC | -10.4 (active)
79 | COc1ccc(Cl)cc1NC(=O)NC(C)C(C)(C)C (configuration not stated) | inactive
80 | COc1ccc(S(=O)(=O)NCCOc2ccccc2)cc1F | inactive
81 | Cc1cc(C)c2cc(CN(Cc3nnnn3Cc3ccc(F)cc3)C3CCCC3)c(=O)[nH]c2c1 | inactive
82 | CCc1cc(C(N)=O)c(NC(=O)c2ccc(OC)cc2)s1 | inactive
83 | Cc1ccc(C)c(C(=O)COC(=O)Cn2[nH]c(=O)c3ccccc3c2=O)c1 | -9.1 (active)
84 | CC(Nc1nc(N2CCCC2)nc2ccccc12)c1ccccc1 (configuration not stated) | inactive
85 | CCOc1ccc(C(C)=O)cc1COC(=O)c1cnc(Cl)c(Cl)c1 | inactive
86 | S=C(NCCc1ccccc1)N1CCn2cccc2C1c1ccncc1 (configuration not stated) | inactive
87 | Nc1nnc2c(C(F)(F)F)nc3ccccc3n12 | inactive
88 | CC(=O)Nc1ccc(S(=O)(=O)N(CCc2ccccc2)CC(=O)N/N=C/c2ccc(C(=O)O)cc2)cc1 | inactive

Row | Compound | B-score
89 | Cc1cc(C=O)c(C)n1-c1ccc(NC2CCCCC2)c([N+](=O)[O-])c1 | -13.4 (active)
90 | CCOc1ccc(OCCSc2nc3ccccc3n2CC(=O)O)cc1 | inactive
91 | CCOC(=O)c1cccc(NC(=O)CN(c2ccc(C)cc2)S(=O)(=O)c2c(C)noc2C)c1 | -8.84 (active)
92 | COC(=O)c1ccc(COC(=O)C2CCN(S(=O)(=O)c3c(Cl)cccc3Cl)CC2)o1 | -10.8 (active)
93 | c1ccc(C(c2ccccc2)N2CCN(Cc3nnnn3C3CCCCC3)CC2)cc1 | -10.8 (active)
94 | Cc1cccc2cc3c(N)c(C(=O)N4CCCc5ccccc54)sc3nc12 | inactive
95 | O=C(c1cc2ccccc2o1)N1CCN(c2cccc(C(F)(F)F)c2)CC1 | inactive
96 | CCOc1ccccc1NC(=O)c1cc(S(=O)(=O)N2CCC3(CC2)OCCO3)ccc1F | inactive
97 | Fc1cccc2ncnc(OCc3ccccc3)c12 | inactive
98 | Fc1ccc(Cn2nnnc2C(c2cccs2)N2CCCCCC2)cc1 (configuration not stated) | inactive
99 | COC(=O)CNS(=O)(=O)c1ccc(Cc2ccc(S(=O)(=O)NCC(=O)OC)cc2)cc1 | inactive
100 | Cc1ccc(NC(=O)CCC(=O)N2CCC(c3ccccc3)=N2)cc1S(=O)(=O)N1CCCCC1 | inactive
101 | CCc1ccc(OC(C)C(=O)Nc2ccc(S(=O)(=O)Nc3cc(C)on3)cc2)cc1 (configuration not stated) | inactive
102 | COc1cccc(-n2c(=S)sc3c(=O)n(-c4ccccc4OC)c(SCC4OCCO4)nc32)c1 | inactive
103 | COc1ccccc1N(CCOc1ccccc1)S(=O)(=O)c1ccccc1 | -10 (active)
104 | Cc1ccc2nc(N3C(=O)C(O)=C(C(=O)c4ccco4)C3c3cccc(O)c3)sc2c1 (configuration not stated) | inactive
105 | c1ccc2c(NCC3CCCO3)nc(-c3ccncc3)nc2c1 (configuration not stated) | inactive
106 | COC(=O)c1cc(NC2c3ccccc3C(=O)N2c2ccc(Cl)cn2)cc(C(=O)OC)c1 (configuration not stated) | -10.8 (active)
107 | Cc1occc(=O)c1OCc1ccc(F)cc1 | inactive
